Assay results reported in PubChem BioAssay AID1159580 (chemical genetic matrix, 2015).
Where “and” joins values, the source holds several entries; their conditions need not be identical. Equal values may be shown once. In all, about 5,500 compounds went through this assay and about 2,000 (36%) were called active. Another 18% or so got no clear call; they are omitted. Rule as the data show it: active = normalized growth mostly below about 0.91 (no sharp cut-off); inconclusive = no clear call, values can overlap the other calls; inactive = mostly above about 0.92. The list shows a part of the results.

Assay: chemical genetic growth profiling, strain panel (AID 1159580);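 also: tested at 20 µM; growth read once vehicle control cultures reached saturation at 30 °C; 1 = growth at the plate median or of vehicle wells; lower values mean less growth of the strain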
Settings: growth OD

Measured: normalized growth

CC(N=C(NC#N)Nc1ccncc1)C(C)(C)C (stereo not drawn)
inactive: S. cerevisiae deletion strains, locus YJR043C, strain POL32, stronger effect = lower value 1.02 | S. cerevisiae deletion strains, locus YJR075W, strain HOC1, stronger effect = lower value 1.03 | S. cerevisiae deletion strains, locus YKL009W, strain mrt4, stronger effect = lower value 1.04 | S. cerevisiae deletion strains, locus YKL068W, stronger effect = lower value 1.01 | S. cerevisiae deletion strains, locus YKL085W, strain MDH1 (second series), stronger effect = lower value 1.01 | S. cerevisiae deletion strains, locus YKL085W, strain MDH1, stronger effect = lower value 1.01 | S. cerevisiae deletion strains, locus YKL160W, strain elf1, stronger effect = lower value 0.97 | S. cerevisiae deletion strains, locus YKL190W, strain CNB1, stronger effect = lower value 1.01 | S. cerevisiae deletion strains, locus YKR001C, strain vps1, stronger effect = lower value 1.02 | S. cerevisiae deletion strains, locus YKR026C, strain gcn3, stronger effect = lower value 0.978 | S. cerevisiae deletion strains, locus YKR091W, strain srl3, stronger effect = lower value 0.993 | S. cerevisiae deletion strains, locus YLL001W, strain dnm1, stronger effect = lower value 0.956 | S. cerevisiae deletion strains, locus YLL026W, stronger effect = lower value 0.968 | S. cerevisiae deletion strains, locus YLL041C, strain sdh2, stronger effect = lower value 0.982 | S. cerevisiae deletion strains, locus YLR027C, strain aat2, stronger effect = lower value 0.967 | S. cerevisiae deletion strains, locus YLR039C, strain RIC1, stronger effect = lower value 1.02 | S. cerevisiae deletion strains, locus YLR058C, strain SHM2, stronger effect = lower value 1.01 | S. cerevisiae deletion strains, locus YLR102C, strain apc9, stronger effect = lower value 1.02 | S. cerevisiae deletion strains, locus YLR221C, strain rsa3, stronger effect = lower value 1.02 | S. cerevisiae deletion strains, locus YLR258W, strain gsy2, stronger effect = lower value 1.01 | S. cerevisiae deletion strains, locus YLR262C, strain YPT6 (second series), stronger effect = lower value 0.947 | S. cerevisiae deletion strains, locus YLR262C, strain YPT6, stronger effect = lower value 1.04 | S. cerevisiae deletion strains, locus YLR268W, strain sec22, stronger effect = lower value 1.06 | S. cerevisiae deletion strains, locus YLR320W, strain mms22, stronger effect = lower value 1.02 | S. cerevisiae deletion strains, locus YLR330W, strain CHS5, stronger effect = lower value 1.01 | S. cerevisiae deletion strains, locus YLR342W, strain FKS1 (second series), stronger effect = lower value 0.984 | S. cerevisiae deletion strains, locus YLR342W, strain FKS1, stronger effect = lower value 0.945 | S. cerevisiae deletion strains, locus YLR357W, strain rsc2, stronger effect = lower value 0.957 | S. cerevisiae deletion strains, locus YLR370C, strain arc18, stronger effect = lower value 0.972 | S. cerevisiae deletion strains, locus YLR371W, strain rom2, stronger effect = lower value 1.04 | S. cerevisiae deletion strains, locus YLR384C, strain iki3, stronger effect = lower value 0.968 | S. cerevisiae deletion strains, locus YLR418C, strain cdc73, stronger effect = lower value 1.04 | S. cerevisiae deletion strains, locus YML016C, strain PPZ1, stronger effect = lower value 1 | S. cerevisiae deletion strains, locus YML032C, strain rad52, stronger effect = lower value 1.03 | S. cerevisiae deletion strains, locus YML120C, strain ndi1, stronger effect = lower value 0.964 | S. cerevisiae deletion strains, locus YML124C, strain tub3, stronger effect = lower value 1.01 | S. cerevisiae deletion strains, locus YMR058W, strain fet3, stronger effect = lower value 0.978 | S. cerevisiae deletion strains, locus YMR078C, strain ctf18, stronger effect = lower value 1.02 | S. cerevisiae deletion strains, locus YMR125W, strain sto1, stronger effect = lower value 0.984 | S. cerevisiae deletion strains, locus YMR129W, stronger effect = lower value 0.981 | S. cerevisiae deletion strains, locus YMR205C, strain PFK2, stronger effect = lower value 0.984 | S. cerevisiae deletion strains, locus YMR223W, strain ubp8, stronger effect = lower value 0.994 | S. cerevisiae deletion strains, locus YMR231W, strain pep5, stronger effect = lower value 1 | S. cerevisiae deletion strains, locus YMR263W, strain SAP30, stronger effect = lower value 1.04 | S. cerevisiae deletion strains, locus YMR307W, strain GAS1, stronger effect = lower value 0.992 and 1.03 | S. cerevisiae deletion strains, locus YNL067W, strain RPL9B, stronger effect = lower value 1.04 | S. cerevisiae deletion strains, locus YNL071W, strain lat1, stronger effect = lower value 0.988 | S. cerevisiae deletion strains, locus YNL128W, strain TEP1, stronger effect = lower value 1.02 | S. cerevisiae deletion strains, locus YNL153C, strain GIM3, stronger effect = lower value 1.02 | S. cerevisiae deletion strains, locus YNL175C, strain NOP13, stronger effect = lower value 1 | S. cerevisiae deletion strains, locus YNL197C, strain WHI3, stronger effect = lower value 0.977 | S. cerevisiae deletion strains, locus YNL209W, strain ssb2, stronger effect = lower value 0.993 | S. cerevisiae deletion strains, locus YNL224C, strain SQS1, stronger effect = lower value 0.992 | S. cerevisiae deletion strains, locus YNL233W, strain BNI4, stronger effect = lower value 1.02 | S. cerevisiae deletion strains, locus YNL248C, strain rpa49, stronger effect = lower value 1.02 | S. cerevisiae deletion strains, locus YNL250W, strain rad50, stronger effect = lower value 1.01 | S. cerevisiae deletion strains, locus YNL271C, strain bni1, stronger effect = lower value 1.02 | S. cerevisiae deletion strains, locus YNL298W, strain CLA4, stronger effect = lower value 1.02 | S. cerevisiae deletion strains, locus YNL307C, strain MCK1, stronger effect = lower value 1.02 | S. cerevisiae deletion strains, locus YNL322C, strain KRE1 (second series), stronger effect = lower value 0.982 | S. cerevisiae deletion strains, locus YNL322C, strain KRE1, stronger effect = lower value 1.02 and 1 | S. cerevisiae deletion strains, locus YNR049C, strain mso1, stronger effect = lower value 0.986 | S. cerevisiae deletion strains, locus YNR052C, strain pop2, stronger effect = lower value 1.01 | S. cerevisiae deletion strains, locus YOL006C, strain TOP1, stronger effect = lower value 1.08 | S. cerevisiae deletion strains, locus YOL012C, strain htz1 1.52 | S. cerevisiae deletion strains, locus YOL147C, strain pex11, stronger effect = lower value 1.01 | S. cerevisiae deletion strains, locus YOR001W, strain rrp6, stronger effect = lower value 0.957 | S. cerevisiae deletion strains, locus YOR061W, strain CKA2, stronger effect = lower value 0.999 | S. cerevisiae deletion strains, locus YOR069W, strain VPS5, stronger effect = lower value 1.01 | S. cerevisiae deletion strains, locus YOR070C, strain gyp1, stronger effect = lower value 0.996 | S. cerevisiae deletion strains, locus YOR080W, strain dia2, stronger effect = lower value 0.963 | S. cerevisiae deletion strains, locus YOR083W, strain WHI5 (second series), stronger effect = lower value 0.984 | S. cerevisiae deletion strains, locus YOR083W, strain WHI5, stronger effect = lower value 0.956 | S. cerevisiae deletion strains, locus YOR106W, strain vam3, stronger effect = lower value 0.964 | S. cerevisiae deletion strains, locus YOR136W, strain idh2, stronger effect = lower value 1.01 | S. cerevisiae deletion strains, locus YOR144C, strain elg1, stronger effect = lower value 1.02 | S. cerevisiae deletion strains, locus YOR184W, strain ser1, stronger effect = lower value 1.03 | S. cerevisiae deletion strains, locus YOR265W, strain rbl2, stronger effect = lower value 0.98 | S. cerevisiae deletion strains, locus YOR270C, strain vph1, stronger effect = lower value 0.997 | S. cerevisiae deletion strains, locus YOR290C, strain snf2, stronger effect = lower value 1.01 | S. cerevisiae deletion strains, locus YOR316C, strain cot1, stronger effect = lower value 1.02 | S. cerevisiae deletion strains, locus YPL051W, strain arl3, stronger effect = lower value 0.985 | S. cerevisiae deletion strains, locus YPL055C, strain LGE1, stronger effect = lower value 1.03 | S. cerevisiae deletion strains, locus YPL078C, strain atp4, stronger effect = lower value 0.919 | S. cerevisiae deletion strains, locus YPL106C, strain sse1, stronger effect = lower value 0.945 | S. cerevisiae deletion strains, locus YPL240C, strain hsp82, stronger effect = lower value 0.972 | S. cerevisiae deletion strains, locus YPL241C, strain CIN2, stronger effect = lower value 1 | S. cerevisiae deletion strains, locus YPR119W, strain clb2, stronger effect = lower value 1.02 | S. cerevisiae deletion strains, locus YPR141C, strain kar3, stronger effect = lower value 1.01 | S. cerevisiae deletion strains, locus YPR163C, strain tif3, stronger effect = lower value 1.03 | S. cerevisiae deletion strains, locus YPR167C, strain met16, stronger effect = lower value 1.02 | S. cerevisiae deletion strains, strain wtn01, stronger effect = lower value 1.05 | S. cerevisiae strains, strain wild type, stronger effect = lower value 1.01
